In PubChem BioAssay (Tox21):
“And” between values parts separate entries of the source, which are not always exact repeats. Equal values may be shown once. Results filed as inconclusive are left out. Where a call stands in place of a potency, no number is given. More than one record can exist for a structure, and the calls need not agree. The source made the active and inactive calls. Calls come from the whole dose curve; as a rule, active = well fitted curve in the direction sought with a large enough effect in the repeat runs; inconclusive = weak or mixed curves; inactive = no such curve, though single readings can be large; an effect the other way counts as inactive or inconclusive.

Experiments:
[1] = qHTS RealTime-Glo MT Cell Viability Assay in HepG2 cells - 8 hour (AID 1224873); note: nearly all actives have a fitted effect of over 55% in size; note: potency is the fitted concentration of half-maximal effect
Procedure, shortened: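 HepG2 cells (600/well) mixed with RealTime-Glo MT reagent, settled 5 h at 37 C/5% CO2 before compound addition. Nonlytic NanoLuc luminescence from viable-cell prosubstrate reduction read repeatedly during 40 h treatment at 37 C.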

[2] = qHTS RealTime-Glo MT Cell Viability Assay in HEK293 cells - 40 hour (AID 1224874); details: RealTime-Glo luminescence; max response: stronger effect = lower value; note: nearly all actives have a fitted effect of over 50% in size; note: potency is the fitted concentration of half-maximal effect
Procedure, shortened: (§1)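 600 cells/well were plated with the nonlytic NanoLuc/prosubstrate reagent, pre-incubated 5 h, then given 23 nL of compound in DMSO. Incubation at 37 C for 40 h, with luminescence from viable-cell-reduced substrate read repeatedly from 0 h.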

[3] = A CellTox Green Cytotoxicity Assay to monitor cytotoxicity in HepG2 cells - 16 hour (AID 1224876); note: nearly all actives have a fitted effect of over 45% in size; note: potency is the fitted concentration of half-maximal effect
Procedure, shortened: (§2)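 HepG2 cells, 600/well, preincubated 5 h with CellTox Green dye, then exposed to Tox21 compounds in DMSO at 37 C for up to 40 h. Dead-cell DNA fluorescence read at the indicated time point.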

[4] = qHTS RealTime-Glo MT Cell Viability Assay in HepG2 cells - 32 hour (AID 1224877); note: nearly all actives have a fitted effect of over 55% in size; note: potency is the fitted concentration of half-maximal effect
Procedure, shortened: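 Cells + NanoLuc/prosubstrate dispensed (600 cells/well) → 5 h at 37 C/5% CO2 → compounds in DMSO transferred → 40 h incubation at 37 C, luminescence read at 0, 8, 16, 24, 32, 40 h.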

[5] = A CellTox Green Cytotoxicity Assay to monitor cytotoxicity in HepG2 cells - 24 hour (AID 1224878); note: nearly all actives have a fitted effect of over 45% in size; note: potency is the fitted concentration of half-maximal effect
Procedure, shortened: as §2

[6] = A CellTox Green Cytotoxicity Assay to monitor cytotoxicity in HepG2 cells - 40 hour (AID 1224879); note: nearly all actives have a fitted effect of over 40% in size; note: potency is the fitted concentration of half-maximal effect
Procedure, shortened: as §2

[7] = qHTS RealTime-Glo MT Cell Viability Assay in HEK293 cells - 0 hour (AID 1224880); note: top concentration of the series differs between compounds; nearly all actives have a fitted effect of over 45% in size
Procedure, shortened: as §1

[8] = A CellTox Green Cytotoxicity Assay to monitor cytotoxicity in HEK293 cells - 32 hour (AID 1224881); note: nearly all actives have a fitted effect of over 40% in size; note: potency is the fitted concentration of half-maximal effect
Procedure, shortened: (§3)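 HEK293 cells, 600/well, were preincubated 5 hours and then exposed to compounds at 37 C for up to 40 hours. A cell-impermeant cyanine dye staining dead-cell DNA was read by fluorescence at 0, 8, 16, 24, 32 and 40 h time points.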

[9] = A CellTox Green Cytotoxicity Assay to monitor cytotoxicity in HepG2 cells - 0 hour (AID 1224882); note: nearly all actives have a fitted effect of over 35% in size
Procedure, shortened: as §2

[10] = A CellTox Green Cytotoxicity Assay to monitor cytotoxicity in HEK293 cells - 24 hour (AID 1224875); note: series mostly up to about 77 µM; nearly all actives have a fitted effect of over 45% in size
Procedure, shortened: as §3

With `CC(C)(C)c1n[nH]c(=O)n(N)c1=O` the Potency [1] was “inactive”, the max response [2] was -0.732% (inactive) and the Potency [3] was “inactive”. For the same compound, the Potency [4] was “inactive”, the Potency [5] was “inactive” and the Potency [6] was “inactive”. For the same compound, the Potency [7] was “inactive”, the Potency [8] was “inactive” and the Potency [9] was “inactive”.
In the case of `COC(=O)CC(C)CCC=C(C)C` (stereo not given), the Potency [1] is reported as “inactive”, the max response [2] is reported as 7.75% (inactive) and the Potency [3] is reported as “inactive”. The Potency [4] was “inactive”, the Potency [5] was “inactive” and the Potency [7] was “inactive”. For the same compound, the Potency [8] was “inactive” and the Potency [9] was “inactive”.
For `O=Cc1ccc(F)cc1`, the Potency [1] was “inactive”, the max response [2] was 3.4% (inactive) and the Potency [3] was “inactive”. The Potency [4] was “inactive”, the Potency [5] was “inactive” and the Potency [7] was “inactive”. For the same compound, the Potency [8] was “inactive” and the Potency [9] was “inactive”.
In the case of `CCCCCCCCCCCCCCCCCO`, the viability change, negative = cytotoxic [1] is reported as 4.95% [at 15.8 µM] (inactive), the max response [2] is reported as 0.671% (inactive) and the cytotoxicity increase [3] is reported as 1.01% [at 15.8 µM] (inactive). For the same compound, the activity change, negative = cytotoxic [4] was -2.69% [at 15.8 µM] (inactive), the cytotoxicity [5] was 1.75% [at 15.8 µM] (inactive) and the cytotoxicity increase [6] was 4.05% [at 15.8 µM] (inactive). The activity change, negative = cytotoxicity [7] was -0.227% [at 15.8 µM] (inactive), the cytotoxicity increase [8] was -22.2% [at 15.8 µM] (inactive) and the cytotoxicity [9] was -1.06% [at 15.8 µM] (inactive).
For `CCC1CCCCC1`, the Potency [1] was “inactive”, the max response [2] was -1.07% (inactive) and the Potency [10] was “inactive”. For the same compound, the Potency [4] was “inactive”, the Potency [6] was “inactive” and the Potency [7] was “inactive”. For the same compound, the Potency [8] was “inactive” and the Potency [9] was “inactive”.
With `CCCCCCCOC(=O)c1ccc(O)cc1` the Potency [1] was “inactive”, the Potency [2] was 24.6 µM (active) and 19.5 µM (active) and the Potency [3] was “inactive and 38.9 µM (active)”. For the same compound, the Potency [4] was “inactive”, the Potency [5] was 24.5 µM (active) and the Potency [6] was 24.5 µM (active). For the same compound, the Potency [7] was “inactive”, the Potency [8] was “inactive” and the Potency [9] was “inactive”.
For `C=CC(=C)CC/C=C(\C)CCC=C(C)C`, the viability change, negative = cytotoxic [1] was 1.83% [at 15.8 µM] (inactive), the max response [2] was -13.5% (inactive) and the cytotoxicity increase [3] was 1.01% [at 15.8 µM] (inactive). The activity change, negative = cytotoxic [4] was -2.56% [at 15.8 µM] (inactive), the cytotoxicity [5] was -0.282% [at 15.8 µM] (inactive) and the activity change, negative = cytotoxicity [7] was -0.65% [at 15.8 µM] (inactive). The cytotoxicity increase [8] was 1.9% [at 15.8 µM] (inactive) and the cytotoxicity [9] was -7.07% [at 15.8 µM] (inactive).
With `CCCCCCCCCC(=O)N(C)C` the Potency [1] was “inactive”, the max response [2] was -15.6% (inactive) and the Potency [3] was “inactive”. For the same compound, the Potency [4] was “inactive”, the Potency [5] was “inactive” and the Potency [6] was “inactive”. For the same compound, the Potency [7] was “inactive” and the Potency [9] was “inactive”.
With `Oc1ccc(-c2ccccc2)c(Cl)c1` the Potency [1] was “inactive”, the Potency [2] was 21.9 µM (active) and the Potency [3] was 49 µM (active). The Potency [4] was “inactive”, the Potency [5] was 49 µM (active) and the Potency [7] was “inactive”. For the same compound, the Potency [9] was “inactive”.
In the case of `O=c1cccc[nH]1`, the Potency [1] is reported as “inactive”, the max response [2] is reported as 12.2% (inactive) and the Potency [10] is reported as “inactive”. The Potency [4] was “inactive”, the Potency [6] was “inactive” and the Potency [7] was “inactive”. For the same compound, the Potency [8] was “inactive” and the Potency [9] was “inactive”.
For `CC(C)(C)C1=CC(=O)C=C(C(C)(C)C)C1=O`, the Potency [1] was “inactive”, the max response [2] was 11.2% (inactive) and the Potency [3] was “inactive”. For the same compound, the Potency [4] was “inactive”, the Potency [5] was “inactive” and the Potency [7] was “inactive”. The Potency [9] was “inactive”.
For `C=C[C@](C)(O)CC[C@@H]1[C@@]2(C)CCCC(C)(C)[C@@H]2CC[C@@]1(C)O`, the Potency [1] was 49 µM (active), the Potency [2] was 21.9 µM (active) and the Potency [3] was 54.9 µM (active). The Potency [4] was 54.9 µM (active), the Potency [5] was 49 µM (active) and the Potency [6] was 49 µM (active). For the same compound, the Potency [7] was “inactive”, the Potency [8] was 43.6 µM (active) and the Potency [9] was “inactive”.
For `Clc1nc2ccccc2s1`, the Potency [1] was “inactive”, the max response [2] was -10.6% (inactive) and the Potency [3] was “inactive”. The Potency [4] was “inactive”, the Potency [5] was “inactive” and the Potency [6] was “inactive”. The Potency [7] was “inactive”, the Potency [8] was “inactive” and the Potency [9] was “inactive”.
With `CCCOc1sc(C(=O)N2CCC(c3cc(CN)ccc3F)CC2)c(C)c1Br` the Potency [1] was 31.8 µM (active), the Potency [2] was 31.8 µM (active) and the Potency [3] was 20 µM (active). For the same compound, the Potency [4] was 22.5 µM (active), the Potency [5] was 20 µM (active) and the Potency [6] was 15.9 µM (active). The Potency [8] was 31.8 µM (active) and the Potency [9] was “inactive”.
For `CC1(C)C(=O)N(CO)C(=O)N1CO`, the Potency [1] was “inactive”, the max response [2] was 2.01% (inactive) and the Potency [3] was “inactive”. The Potency [4] was “inactive”, the Potency [6] was “inactive” and the Potency [7] was “inactive”. For the same compound, the Potency [9] was “inactive”.
For `CCCCOC(=O)C(C)CC` (stereo not given), the Potency [1] was “inactive”, the max response [2] was 1.36% (inactive) and the Potency [3] was “inactive”. For the same compound, the Potency [4] was “inactive”, the Potency [6] was “inactive” and the Potency [7] was “inactive”. For the same compound, the Potency [8] was “inactive” and the Potency [9] was “inactive”.
With `CCN(CC)CCSC(=O)C(c1ccccc1)c1ccccc1` the Potency [1] was “inactive”, the max response [2] was -12.3% (inactive) and the Potency [3] was “inactive”. For the same compound, the Potency [4] was “inactive”, the Potency [7] was “inactive” and the Potency [9] was “inactive”.
In the case of `O=C(O)c1cccc(Cl)n1`, the Potency [1] is reported as “inactive”, the max response [2] is reported as 7.12% (inactive) and the Potency [4] is reported as “inactive”. For the same compound, the Potency [5] was “inactive”, the Potency [7] was “inactive” and the Potency [9] was “inactive”.
With `C/C=C/c1ccc(OC)c(OC)c1` the Potency [1] was “inactive”, the Potency [10] was “inactive” and the Potency [3] was “inactive”. The Potency [4] was “inactive”, the Potency [5] was “inactive” and the Potency [6] was “inactive”. For the same compound, the Potency [7] was “inactive”, the Potency [8] was “inactive” and the Potency [9] was “inactive”.
With `CS(C)(=O)=O` the Potency [1] was “inactive”, the max response [2] was -3.02% (inactive) and the Potency [4] was “inactive”. The Potency [5] was “inactive”, the Potency [6] was “inactive” and the Potency [7] was “inactive”. The Potency [8] was 19.5 µM (active) and the Potency [9] was “inactive”.
In the case of `O=Nc1ccc(NO)cc1`, the Potency [1] is reported as “inactive”, the Potency [10] is reported as “inactive” and the Potency [3] is reported as “inactive”. The Potency [4] was “inactive”, the Potency [5] was “inactive” and the Potency [6] was “inactive”. The Potency [7] was “inactive”, the Potency [8] was “inactive” and the Potency [9] was “inactive”.
For `CCOC(=O)[C@@](C)(N)Cc1ccc(O)c(O)c1`, the Potency [1] was “inactive”, the max response [2] was 0.793% (inactive) and the Potency [4] was “inactive”. For the same compound, the Potency [7] was “inactive” and the Potency [8] was “inactive”.
For `Clc1cc(Cl)c(-c2c(Cl)c(Cl)cc(Cl)c2Cl)cc1Cl`, the Potency [1] was “inactive”, the Potency [10] was “inactive” and the Potency [3] was “inactive”. The Potency [4] was “inactive”, the Potency [5] was “inactive” and the Potency [6] was “inactive”. The Potency [7] was “inactive”, the Potency [8] was “inactive” and the Potency [9] was “inactive”.
With `NC(=O)c1nc(-c2cccc(-c3cc(F)ccc3OCC(F)(F)C(F)(F)F)c2)n[nH]1` the Potency [1] was “inactive”, the Potency [10] was “inactive” and the Potency [3] was 49 µM (active). For the same compound, the Potency [4] was “inactive”, the Potency [5] was 43.6 µM (active) and the Potency [6] was 43.6 µM (active). The Potency [7] was “inactive” and the Potency [9] was “inactive”.
